A selection: hits, their analogues and other compounds. The true share with any hit is near 19%.
DT40 TDP1 no CPT = qHTS for Inhibitors of human tyrosyl-DNA phosphodiesterase 1 (TDP1): qHTS in cells in absence of CPT; hit rate 15% among 420,000; Potency, µM (titrated, usually from 46.2 µM), without a hit: at the highest dose activity change, negative = growth inhibition, actives largely listed as inhibitors; DT40 Tdp1-/- hTDP1 cells, no CPT, ATP luminescence, 48 h; further: potency means the concentration at half of the fitted maximal effect; nearly all actives have a fitted effect of over 55% in size
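Seeded 400 DT40-hTDP1 cells/well (vehicle DMSO, no 20 nM CPT); pinned compounds; ≥48 hr at 37 °C; CellTiter-Glo luminescence as viability measure.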
HT1080NT lethal = qHTS for induction of synthetic lethality in tumor cells producing 2HG: qHTS for the HT-1080-NT fibrosarcoma cell line. HT-1080-NT fibrosarcoma viability, CellTiter-Glo ATP luminescence, 48 h. Potency, µM (top dose mostly 46.1 µM), for inactives: at the highest dose activity, negative = less viability, usual class: cytotoxic. hit rate 1.6% among 360,000;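 further: NT is the 2HG producing partner of a matched IDH1 knockdown line; potency means the concentration at half of the fitted maximal effect; 0% = DMSO-treated cells and -100% = media-only wells without cells; nearly all actives have a fitted effect of over 55% in size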
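750 cells/well, RPMI + 5% FBS; 2 h settle, compound pin-transfer, 48 h at 37 degrees C. CellTiter-Glo 10 min RT, luminescence. Normalized to DMSO and media-only wells.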
TDP1 cell CPT = qHTS for Inhibitors of human tyrosyl-DNA phosphodiesterase 1 (TDP1): qHTS in cells in presence of CPT | chicken DT40 Tdp1-/-;hTDP1 cells + 20 nM CPT, ATP luminescence, 48 h | hit rate 12% among 420,000 | Potency, µM (doses to about 46.2 µM), for inactives: top-dose activity change, negative = growth inhibition, actives largely listed as inhibitors; further: potency means the concentration at half of the fitted maximal effect; nearly all actives have a fitted effect of over 55% in size
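Chicken DT40 Tdp1-/- cells stably complemented with human TDP1 were seeded at 400 cells/well in medium containing 20 nM camptothecin, exposed to pin-transferred compounds, and grown at 37 °C for at least 48 hr. Viability was read as ATP luminescence.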
IL-1B inflam inh = qHTS for Inhibitors of Inflammasome Signaling: IL-1-beta AlphaLISA Primary Screen; activity change, % at 57.5 µM; THP-1 LPS/ATP IL-1B secretion, AlphaLISA, 16 h; hits give low values; hit rate 4.7% among 360,000; in the data active means activity change below about -50%; inconclusive means mostly about -30% to -49%
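THP-1 cells pretreated 1 hr with compounds (up to 57.5 uM final), then stimulated with LPS (250 ng/mL final) plus ATP (1.25 mM final); secreted IL-1B measured by AlphaLISA after 16 hr, decreased signal indicating inhibition.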
HT1080 IDH1KD tx = qHTS for induction of synthetic lethality in tumor cells producing 2HG: qHTS for the HT-1080-IDH1KD cell line | HT-1080 IDH1 knockdown viability, ATP luminescence, 48 h | Potency, µM (titrated, usually from 46.1 µM), inactives show top-dose activity, negative = toxicity, most hits filed as cytotoxic | hit rate 2% among 360,000;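 further: potency means the concentration at half of the fitted maximal effect; 0% = DMSO wells and -100% = cell-free medium wells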
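Assay cells: HT-1080 with IDH1 knockdown, 750 per well, RPMI/5% FBS. Exposure: 48 h at 37 °C following 2 h pre-incubation. Read: CellTiter-Glo luminescence; fitted concentration-response, curve class assigned.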
* marks the source's active call; other numbers are inactive results; ? = inconclusive; nt = no result shown. Unless noted, the call rests on the fitted dose curve; in most records, active means well fitted curve in the direction sought with a large enough effect; inconclusive means small, poorly fitted or top-dose-only effect, or another doubt; inactive means no such curve, though single readings can be large; an effect the other way counts as inactive or inconclusive. Unless noted, on the % scale 0 is the no-effect control and ±100 the full control effect.

SMILES	DT40 TDP1 no CPT	HT1080NT lethal	TDP1 cell CPT	IL-1B inflam inh	HT1080 IDH1KD tx
c1csc(CNc2nc(NCC3CCCCC3)c3sccc3n2)c1	9.2µM*	?	5.8µM*	?	?
CC1=NN(Cc2ccccc2)C(=O)C1C(c1ccncc1)C(C#N)C#N (stereo not given)	?	-2.4%	?	-11.5	-0.8%
O=C(CCNC(=O)c1ccccc1)Nc1ccc(Cl)c(S(=O)(=O)N2CCCCC2)c1	?	-1.6%	-28.8%	-8.6	-8.6%
O=[N+]([O-])c1ccc(CN2CC(N3CCN(CC4CC4)CC3)CS2(=O)=O)cc1 (stereo not given)	-24.7%	-1.0%	-24.1%	16.7	8.2%
O=C(O)c1cccc(-c2ccccc2)c1O	10.8%	4.4%	8.9%	33.5	1.9%
CCOC(=O)C1(Cc2ccccc2C#N)CCCCC1=O (stereo not given)	?	5.7%	0.7%	16.3	2.2%
CC(=O)c1ccc(N2CCN(C(=O)CCCc3nc4ccccc4s3)CC2)cc1	10.3µM*	-13.0%	11.6µM*	155.9	-3.8%
COc1ccc(-c2cnc3c(NC=O)cc(-c4ccccc4)cn23)cc1OC	0.92µM*	?	0.92µM*	-13.5	?
CCOC(=O)C1CCN(C(=O)C2CCCN(S(=O)(=O)c3ccc(OCC)c(Cl)c3)C2)CC1 (stereo not given)	5.8µM*	?	6.51µM*	8.0	-21.5%
CCC(Sc1ccc(Cl)cc1)C(=O)Nc1nnc(-c2cccc([N+](=O)[O-])c2)s1 (stereo not given)	13µM*	13.5%	?	30.4	3.5%
COCCNc1ncnc2ccc(-c3ccccc3C)cc12	20.6µM*	nt	10.3µM*	nt	nt
CCCCCC(=O)O[C@]1(C(C)=O)CC[C@H]2[C@@H]3CCC4=CC(=O)CC[C@]4(C)[C@H]3CC[C@@]21C	18.4µM*	?	25.9µM*	-0.4	?
CC(=O)c1cc(Cl)ccc1OCC(=O)NC1CCCC1	?	0.3%	?	10.1	-8.8%
CC(=O)NCCC(=O)N1CCCC(C(=O)c2ccc3c4c(cccc24)CC3)C1 (stereo not given)	?	-5.8%	?	9.3	-2.9%
COCCn1c(SCC(=O)Nc2ccc3c(c2)OCCO3)nc2c(c1=O)SC(C)C2 (stereo not given)	?	-3.8%	14.6µM*	-4.2	0.5%
O=c1nc2ccccc2c2n1CC(CN1CCN(c3ccccc3)CC1)N2 (stereo not given)	-6.2%	nt	7.2%	nt	nt
O=C(CN1C(=O)NC2(CCCC2)C1=O)NCc1ccc(Cl)cc1	2.5%	-2.3%	1.0%	-51.4*	-4.8%
CC1CCN(S(=O)(=O)c2ccc3nc(N4CCN(c5ccc(F)cc5)CC4)ccc3c2)CC1	-22.8%	nt	-1.6%	nt	nt
CNC(=O)c1[nH]cnc1C(=O)Nc1cccc(Cl)c1	-16.6%	11.4%	?	25.3	-0.7%
CCn1c(SCC(=O)NCc2ccco2)nnc1-c1cccc(N(C)C)c1	?	nt	-31.0%	nt	nt
Cc1ccccc1CN1C(=O)c2ccccc2S(=O)c2ccc(C(=O)NC3CCC(C)CC3)cc21 (stereo not given)	-28.6%	nt	?	nt	nt
COC(=O)C1=C(C(=O)OC)[C@]2([C@H]3CC=CCN[C@@H](Cc4ccccc4)C(=O)N3Cc3ccccc3)C=C[C@H]1O2	14.6µM*	-18.2%	18.4µM*	-8.4	-28.1%
COc1ccc([C@H]2CC(=O)C=C(c3cccc(Br)c3)C2)cc1OC	13µM*	-27.7%	?	-14.2	-28.5%
Cc1ccc(CN2CCN(CC(=O)NCc3ccccc3Cl)C2=O)cc1	-8.5%	nt	0.8%	nt	nt
COc1ccc(N2CCN(C(=O)c3[nH]c(C(F)(F)F)nc3-c3ccccc3)CC2)cc1	?	-29.9%	?	21.1	?
SMILES	DT40 TDP1 no CPT	HT1080NT lethal	TDP1 cell CPT	IL-1B inflam inh	HT1080 IDH1KD tx
CCN1CCN(c2nc3c(c(=O)[nH]c(=O)n3C)n2CCSc2nc3ccccc3s2)CC1	?	-22.9%	?	-22.8	1.2%
COc1cc([N+](=O)[O-])cc(/C=N/NC(=O)C(C)Nc2cccc(C)c2)c1O (stereo not given)	?	-10.1%	0.9%	0.0	-15.8%
c1ccc(-c2nc(NCc3cccs3)c3ccccc3n2)cc1	?	?	-14.2%	-6.8	?
NC1CCc2ccccc21 (stereo not given)	?	nt	-4.4%	nt	nt
CC(=O)Nc1ccc(-c2csc(-c3cccnc3)n2)cc1	?	-22.4%	?	-55.0*	-26.9%
Cn1c(SCc2nc3ccccc3[nH]2)nnc1-c1cnccn1	0.9%	9.5%	-1.2%	1.9	5.8%
Cc1cc(/C=N/NC(=O)c2ccncc2)c(C)n1-c1ccccc1	-25.7%	-3.5%	1.7%	0.0	-3.7%
Cc1cc(C(=O)N2CCN(c3ccc(F)cc3)CC2)c2c(C)nn(-c3cccc(Cl)c3C)c2n1	14.6µM*	nt	20.6µM*	nt	nt
CCC1CCC(N2CCN(c3ccc([N+](=O)[O-])cc3)CC2)CC1 (stereo not given)	?	-28.8%	?	-59.9*	?
COc1ccc(NC(=O)N2CCN(S(C)(=O)=O)CC2)cc1	?	15.0%	23.1µM*	8.4	1.8%
COc1ccc2[nH]c(C(=O)O)c(NC(=O)c3cc(OC)c(OC)c(OC)c3)c2c1	20.5%	2.9%	23.8%	38.2	2.5%
Cc1ccc2oc(=O)c3cnn(CC(=O)N4CCN(c5ccc(F)cc5)CC4)c3c2c1	-12.6%	nt	2.0%	nt	nt
Cc1ccc(-n2cc(CN(C)Cc3nccn3C)c(-c3ccc(F)cc3)n2)cc1	?	?	?	-139.4*	?
CC(C)(C)c1ccc(C(=O)Cn2cnnc2C#N)cc1	16.4µM*	?	20.6µM*	-6.1	?
O=C(OCCOc1ccc(F)cc1)c1ccc(S(=O)(=O)N2CCCC2)cc1	2.31µM*	-6.0%	-9.0%	-0.8	1.8%
O=[N+]([O-])c1ccccc1CN1CCN(Cc2c[nH]c3ccccc23)CC1	3.66µM*	-2.8%	2.91µM*	?	-25.9%
COc1cc(CNCC(C)C)cc(Br)c1OCC(=O)Nc1ccccc1	?	-23.0%	?	-7.0	-25.8%
CC(C)CC(NC(=O)OC(C)(C)C)c1cn([C@@H](CCC(=O)OC(C)(C)C)C(=O)N2CCN(C(=O)OC(C)(C)C)CC2)nn1 (stereo not given in full)	16.4µM*	3.7%	16.4µM*	-5.3	11.8%
Cc1nnc(SCC(=O)NCc2cccc(F)c2)c2nn(-c3ccccc3)c(C)c12	7.31µM*	nt	8.2µM*	nt	nt
OCc1ccccc1O	-4.8%	nt	12.7%	nt	nt
